Source: the supplement of paper PMC6555819

tested on: PPARa:RXRa (NR concentration 270 nM, RXRa partner concentration 90 nM); assay: PBM binding z-score (relative to random genomic background probes); higher = stronger binding; sequences stand for … in GC…GCGATTGACAGCGTAGAATGAAGG
Method: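 Protein-binding microarray (Agilent 4x180K custom design, double-stranded 60-nt probes: 5' GC cap, 34-nt variable region, 24-nt constant primer region; full probe sequence given). Purified or IVT nuclear receptor:RXRα heterodimers (3:1 NR:RXRα, mostly 270:90 nM) or homodimers were incubated for 1 h in PBS with 2% milk and no ligand, then detected with Alexa488 antibodies. Fluorescence from o1-orientation probes (~5 replicates averaged) was converted to z-scores against 500 random hg19 background probes. Variable regions are seed direct-repeat (DR0–DR5) sites, all their single-nucleotide variants and half-site ablations.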

Sequence | PBM binding z-score
CCTTACGGGTCACGAGGTTGTAGCACGACGAGCG | 5.73
CCAACTGGGCCAAAAAGGTCATTGATGCCGATAA | 4.57
ATATGTAGGTTACATCCGGGTCATCCAGGCTATG | 4.41
CAAACTAGGTCACTAAAGGTCAAAGTCGAATGAC | 6.51
TCTCGGAGGACACAAAGGTCAGAGCTTTCCAGAG | 3.86
TAGCCTAGGTTATGGGCCAGTATACCACGCGAAC | 0.542
AGAATGAGGTCATACGTAGATCAGGGAAGAAAGT | 6.29
AAAACAGGGTCATCGTAGGCCAGAGTACGCACAG | 6.26
CCTACGGGGCCACGAAAGGTCATTGATTCAGTGA | 4.69
CGAACTAGGTCATCCAGGACCGTGAATACATTGA | 4.4
CGTCCAAGGTCTAGGTCAGTGAAAGAGACTCGAA | 1.06
ACTAGTTGGTCAGCTGAGGTCACACCCAATTCGG | 3.46
TAGCCTAGGTCGTTCAGGGGCCAGTATAGAAAGC | 0.74
CGAACGAGGTCAAAGGACAGTGAAAGGCGACGTA | 6.37
GCTAGTTGGTCAGTAAAAGGTGACACACCGGTCG | 1.54
CGTCCAAGGTCAAAGGTCATTGAAGAGATGACGG | 7.33
CCTACTGGGCCACTAAAGGTCATTGATTCAGTGA | 4.62
CAAACCAGGTCACAGAGGTCAAAGTCCGTGCGTA | 6.49
CCTAGTTGTTCAGGAGGTCACACACCGGATATGA | 4.17
GCTGCTAGGTCAACTGATGGCCAGCTAAAGCTCG | 3.6

Sequence | PBM binding z-score
CTATGTGGGTTAAGGGGGTCATTCAGTTTGAAAG | 6.22
AGAATGAGGTTAAGTTCAGGGAAACAGAATACAT | 4.63
CCTACTGGGCCATTCAGAGGTCAATGATCATATG | 3.87
CGTCCGAGGTCATAGGAGGTCAGTGAAGACAGAT | 6.37
TCTGCTAGGTCATCGATGGTCAGCTAATCTGCTA | 3.2
TCGCCTAGGTCATGGGCCAGTATACCACGCGAAC | 4.13
TCTAGTTGGTCACGGAGGACACACACGACGGGTA | 0.752
CCTTACGGGTAACGAGGTTATAGCACGACGAGCG | 1.62
TCTGCTAGGTCAACGATGGTCAGTTAATCTGCTA | 3.04
CCTTACGGGTCACTGACAGGTTATAGCGTTTGGA | 5.13
CTATGTAGGTTACGGGGGTCATTCAGTTTGAAAG | 6.13
TCGTGTAGGTTACGGGGGCATTCAGGGATGAAGA | 4.58
TAGCCTAGGTCATGCGGGCCAATATAGTGTCGGC | 3.53
CGTCAAAGTTCAACTAAGGTCACGTAAAGCACGC | 6.28
TTACCAAGGTGAACGGTCGTTGATGCACGCCTTG | 2.04
GCTTACAGGTCAAAGGTTATAGCATGAATAGAAT | 7.1
TCTAGTTGGTCACGGAGGTCCCACACGACGGGTA | 0.66
TCTAGTTGGTCAAAGGTCACGCACTCGAAATGCG | 6.76
CCTACTGGGCCAAAAAGGTCATTGATGCCGATAA | 4.51
ACTTACGGGTCTACGAGGTTATAGCACGCGTATA | 1.2
